A selection: hits, their analogues and other compounds. The true share with any hit is near 2%.
Jurkat NFkB inh: lowers PMA/ionomycin-induced NF-kB signal in Jurkat cells; PMA/ionomycin-induced NF-kB luciferase reporter, luminescence; inhibition, % at 4 µM; 330,000 tested, 0.53% active; AID 435003; in the data active = inhibition above about 50%
NR2F2 inh: NR2F2 (human) inhibition, primary screen; HEK293T NGFI-A luciferase reporter, luminescence; inhibition, % at 8.6 µM; 370,000 tested, 0.7% active;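 active = inhibition above a per-plate cutoff, mean inhibition of test wells between control levels plus 3 SD, cut at about 38% in these data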;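 also: cells cotransfected with COUP-TFII expression vector driving the NGFI-A reporter; 0% = median of COUP-TF2 test wells and 100% = reporter-only cells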
Target sequence (P24468 whole entry, looked up): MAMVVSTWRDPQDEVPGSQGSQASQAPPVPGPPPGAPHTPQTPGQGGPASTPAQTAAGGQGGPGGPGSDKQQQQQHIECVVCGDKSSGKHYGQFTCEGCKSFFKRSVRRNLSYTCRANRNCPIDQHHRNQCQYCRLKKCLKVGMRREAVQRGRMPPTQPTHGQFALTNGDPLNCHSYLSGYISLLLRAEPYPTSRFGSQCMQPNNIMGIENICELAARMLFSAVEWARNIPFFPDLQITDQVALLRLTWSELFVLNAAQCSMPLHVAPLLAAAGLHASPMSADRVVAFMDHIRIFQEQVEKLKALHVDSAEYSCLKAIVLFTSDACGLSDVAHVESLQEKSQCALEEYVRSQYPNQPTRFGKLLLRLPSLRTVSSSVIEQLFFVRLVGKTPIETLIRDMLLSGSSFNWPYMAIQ
Gli-Sufu block: antagonists of Gli-Sufu signaling. Sufu-KO-LIGHT fibroblasts, Gli luciferase reporter luminescence. inhibition, % at 5 µM. 340,000 tested, 0.74% active. AID 588413;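 active = inhibition above about 55%, limit read from the data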;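 also: 0% = DMSO-treated cells and 100% = wells with medium but no cells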
GalR3 antag: antagonists of human GalR3 | 360,000 tested, 0.44% active | inhibition, % at 3 µM | AID 651719 | O60755 | HEK293 GalR3-CNG cAMP membrane potential fluorescence; galR3 body fused to GalR1 C-terminus;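 active = inhibition above the screen-wide average plus 3 SD, cut at about 13% in these data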;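 also: forskolin and galanin both at EC90 stimulate the cells; cAMP rise reported by CNG channel membrane potential dye signal; 0% = forskolin plus galanin with DMSO and 100% = forskolin alone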
697 NFkB inh: inhibitors of the PMA/ionomycin-induced NF-kB reporter in 697 B cells; 697 B-cell NF-kB luciferase reporter, 16 h; 330,000 tested, 0.33% active; inhibition, % at 4 µM; AID 435022; in the data active = inhibition above about 35%
GalR3 conf: confirmation of human galanin receptor 3 antagonists; shares compounds with GalR3 antag; HEK293 GalR3 CNG cAMP biosensor, membrane potential fluorescence; galR3 fused to GalR1 carboxy tail; challenged with forskolin and galanin at EC90; inhibition, % at 3 µM; 1,600 tested, 59% active; AID 652245;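 active = inhibition above the primary screen's cutoff, the mean inhibition of all screened compounds plus 3 SD, cut at about 13% in these data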;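 also: 0% = forskolin plus galanin and 100% = forskolin alone with DMSO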
HEK-CNG parental: parental cell agonism counter-screen for GalR3 antagonists. shares compounds with GalR3 antag. HEK293-CNG parental cells, cAMP membrane potential fluorescence; normalised: DMSO wells 0%, forskolin wells 100%. activation, % at 3 µM. 1,600 tested, 10% active; in the data active = activation above about 1.3%
An asterisk follows results filed as active.

Screening CCN(Cc1ccccc1)c1ccc(/C=N/NC(=O)c2cccc(S(=O)(=O)N3CCOCC3)c2)cc1 returned Jurkat NFkB inh 27.8, NR2F2 inh 9.3, Gli-Sufu block 6.0, GalR3 antag 23.6*, 697 NFkB inh -55.5, GalR3 conf 88.5* and HEK-CNG parental -2.1.
Cc1cc(C)cc(NC(=O)OC2CCC23CCCCC3)c1 (stereo not given) was read as NR2F2 inh 19.1.
`Cn1c(=O)c(=O)n(C)c2cc(S(=O)(=O)N3CCN(CCO)CC3)ccc21` gave NR2F2 inh 3.9.
`O=C(Nc1ccc(Br)c2ccccc12)c1ccc2ccccc2c1O` gave NR2F2 inh 23.8, Gli-Sufu block 38.6, GalR3 antag 78.3*, GalR3 conf 89.6* and HEK-CNG parental -0.1.
For CCOC(=O)N1CCN(C(=O)c2ccc3c(=O)n(-c4ccccc4F)c(=S)[nH]c3c2)CC1 the results were Jurkat NFkB inh 6.4, NR2F2 inh -10.9, Gli-Sufu block 32.9, GalR3 antag 2.2 and 697 NFkB inh -7.3.
For Cc1ccccc1NC(=O)NCCc1ccc(Cl)cc1 the results were Jurkat NFkB inh 7.8, NR2F2 inh 18.8, Gli-Sufu block -8.0, GalR3 antag -1.5 and 697 NFkB inh -7.4.
For O=C(Nc1ccc(Cl)c(Cl)c1)C1CCN(c2ncccn2)CC1 the results were NR2F2 inh 15.5.
CCCn1c(SCc2ccc(Cl)cc2)nc2c1c(=O)[nH]c(=O)n2C was read as Jurkat NFkB inh -2.5, NR2F2 inh -6.5, Gli-Sufu block 8.7, GalR3 antag 14.2*, 697 NFkB inh -40.3, GalR3 conf 31.8* and HEK-CNG parental 1.3*.
For Cn1cnc([N+](=O)[O-])c1S(=O)(=O)c1ccc(Cl)cc1 the results were NR2F2 inh -10.4, Gli-Sufu block -0.1, GalR3 antag 12.7*, GalR3 conf 1.3 and HEK-CNG parental 0.2.
`COc1ccc(-c2c3c(cc4ncn(Cc5ccccc5)c24)COC3=O)cc1` gave Jurkat NFkB inh -5.4, NR2F2 inh -32.0, Gli-Sufu block -2.5, GalR3 antag 27.3*, 697 NFkB inh 10.0, GalR3 conf 52.1* and HEK-CNG parental 0.4.
`C/C=C/C(=O)N1CCc2cc(S(=O)(=O)N(C)Cc3ccco3)ccc21` gave NR2F2 inh -18.2.
`C=CCOC(=O)N[C@H](c1ccccc1)[C@H](C)/C=C/CC(=O)OC` gave NR2F2 inh 24.1.
For CCN(CC)c1ccc(/C=N/NC(=O)c2cccc(S(=O)(=O)N3CCOCC3)c2)cc1 the results were Jurkat NFkB inh -5.7, NR2F2 inh -10.2, Gli-Sufu block 2.4, GalR3 antag -4.3 and 697 NFkB inh 4.6.
For CCN(CC)c1ccc(C2=NNC(=O)CC2C)cc1[N+](=O)[O-] (stereo not given) the results were Jurkat NFkB inh 2.8, NR2F2 inh -31.5, Gli-Sufu block 4.1, GalR3 antag 52.0*, 697 NFkB inh 21.0, GalR3 conf 64.7* and HEK-CNG parental -0.1.
For COC(=O)c1c(-c2ccc(OC)cc2)sc2cc3c(cc12)OCO3 the results were Jurkat NFkB inh -69.8, NR2F2 inh -37.6, Gli-Sufu block -82.6, GalR3 antag 12.9*, 697 NFkB inh -96.8, GalR3 conf 18.0* and HEK-CNG parental 0.1.
`CC(C)C(=O)N[C@H]1[C@H](O)CCC[C@]12C(=O)N(Cc1ccccc1)c1ccccc12` gave NR2F2 inh -4.7.
`Cc1cc(C)cc(OC[C@@H](O)CN2CCC(C(O)(c3ccccc3)c3ccccc3)CC2)c1` gave NR2F2 inh -10.0.
O=C(CCc1ccccc1)N[C@H]1[C@H](OC(=O)c2cccnc2)CCC[C@@]12C(=O)N(Cc1ccccc1)c1ccccc12 was read as NR2F2 inh 0.1.
For CCN1C(=O)/C(=C\c2ccc(F)cc2)N=C1SCC(=O)NCc1ccco1 the results were Jurkat NFkB inh 16.7, NR2F2 inh -5.9, Gli-Sufu block 2.3, GalR3 antag 2.5 and 697 NFkB inh 0.5.
COc1cc(NC(=S)NCCCN2CCOCC2)cc(OC)c1OC was read as Jurkat NFkB inh -14.1, NR2F2 inh 9.1, Gli-Sufu block -4.5, GalR3 antag -3.8 and 697 NFkB inh -10.2.
Screening CCN1C(=O)[C@@H]2[C@@H](c3ccc(-c4ccc(Cl)c(Cl)c4)c(OC)c3)N3CCCC[C@@]3(C(=O)OC)[C@@H]2C1=O returned Jurkat NFkB inh 15.7, NR2F2 inh 7.6, Gli-Sufu block 10.4, GalR3 antag 13.1*, 697 NFkB inh -4.0, GalR3 conf -6.8 and HEK-CNG parental 1.9*.
Screening COc1ccc(S[C@]2(C(=O)N3CCCC3)CC(=O)N(P(=O)(OC)OC)[C@@H]2c2ccc(OC)cc2)cc1 returned NR2F2 inh 7.5.
For Cc1ccc(C(=O)Nc2ccncc2)cc1S(=O)(=O)N1CCOCC1 the results were Jurkat NFkB inh 26.5, NR2F2 inh 1.0, Gli-Sufu block -0.2, GalR3 antag -1.6 and 697 NFkB inh -24.7.
For Cc1ccnc(NS(=O)(=O)c2ccccc2)c1 the results were Jurkat NFkB inh -5.9, NR2F2 inh 2.0, Gli-Sufu block 5.7, GalR3 antag -11.2 and 697 NFkB inh -8.7.
Screening CC1CC(=O)NN=C1c1ccc(N(C)C)c([N+](=O)[O-])c1 (stereo not given) returned Jurkat NFkB inh -4.2, NR2F2 inh -9.7, Gli-Sufu block -0.9, GalR3 antag 60.0*, 697 NFkB inh 7.6, GalR3 conf 69.3* and HEK-CNG parental 0.0.
Screening NCCc1nnc(SCc2c(Cl)cccc2Cl)o1 returned Jurkat NFkB inh -5.1, NR2F2 inh 4.1, Gli-Sufu block 2.3, GalR3 antag -3.6 and 697 NFkB inh 10.0.
For Cc1ccc(CNC(=O)[C@H]2O[C@@H](n3cnc4c(N)ncnc43)[C@H](O)[C@@H]2O)o1 the results were NR2F2 inh -44.1, GalR3 antag 81.2*, GalR3 conf 78.0* and HEK-CNG parental 0.1.
Cc1cc(C)cc(N(CC(=O)NC2CCC(C)CC2)S(=O)(=O)c2ccc(Cl)s2)c1 (stereo not given) was read as NR2F2 inh 13.9.
